Data reported in PubChem BioAssay (NCATS).
Results filed as inconclusive are left out. Where a call stands in place of a potency, no number is given. Unmarked numbers belong to inactive results. Active and inactive are the calls of the source. Calls follow the shape of the dose curve; as a rule, active = well fitted curve in the direction sought with a large enough effect; inconclusive = small, poorly fitted or top-dose-only effect, or another doubt; inactive = no such curve, though single readings can be large; an effect the other way counts as inactive or inconclusive.

Assays:
[1] = target: Cellular tumor antigen p53 (Homo sapiens) (UniProt P04637); assay: Primary qHTS for small molecule compounds that upregulate eGFP-tagged delta133p53alpha (in N-terminal) cells. (AID 2060322); conditions: NCI-H358 eGFP-delta133p53alpha fluorescence, 24 h; activation: active compounds read high; also: nearly all actives have a fitted effect of over 75% in size; also: potency is read from the fitted curve at half-maximal effect
In short: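 NCI-H358 cells pre-induced 24 h with 10 ng/ml doxycycline to express N-terminal eGFP-delta133p53alpha, then dosed 24 h at 37C without doxycycline; fixed, Hoechst-stained, GFP intensity by laser scanning cytometry, normalized to DMSO (0%) and 57.5 uM 5-azacytidine (100%).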

[2] = target: Aldehyde dehydrogenase, mitochondrial (Homo sapiens) (UniProt P05091); assay: qHTS for Inhibitors of the Aldehyde Dehydrogenase Family (ALDH2) Primary screen (AID 2061308); conditions: ALDH2 enzyme inhibition qHTS, 1536-well; series mostly up to 56 µM; also: nearly all actives have a fitted effect of over 55% in size
[3] = target: Retinaldehyde dehydrogenase 3 (Homo sapiens) (UniProt P47895); assay: qHTS for Inhibitors of the Aldehyde Dehydrogenase Family (ALDH1A3) Primary screen (AID 2061315); conditions: ALDH inhibition qHTS; series mostly up to 56 µM

Sequence of Cellular tumor antigen p53 (Homo sapiens) (P04637 whole entry, looked up): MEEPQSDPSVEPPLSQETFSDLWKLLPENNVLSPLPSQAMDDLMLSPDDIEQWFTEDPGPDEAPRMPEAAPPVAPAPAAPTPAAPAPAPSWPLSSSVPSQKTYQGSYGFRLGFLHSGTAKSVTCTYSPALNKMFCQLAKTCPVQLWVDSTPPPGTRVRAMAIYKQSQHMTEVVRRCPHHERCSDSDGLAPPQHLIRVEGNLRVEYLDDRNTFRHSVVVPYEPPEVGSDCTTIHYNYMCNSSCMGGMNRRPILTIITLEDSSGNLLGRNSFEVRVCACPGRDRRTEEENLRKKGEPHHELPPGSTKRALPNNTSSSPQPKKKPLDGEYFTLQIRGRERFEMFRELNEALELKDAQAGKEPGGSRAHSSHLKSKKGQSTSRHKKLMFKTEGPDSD

| SMILES | activation [1] [%] | Potency [2] | Potency [3] | Potency [1] |
| --- | --- | --- | --- | --- |
| CC(C)CCC(=O)CC1c2ccccc2C(=O)N1c1ccc2ccc(Cl)nc2n1 (stereo not drawn) | 0.477 | inactive | inactive |  |
| C=C1C(=O)O[C@@H]2C/C(C)=C\C(=O)/C=C(\C)[C@@H](OC(=O)/C(C)=C\C)[C@H](O)[C@@H]12 |  | inactive | inactive | 5.88 µM (active) |
| C=C1C(O)C(OC(=O)c2ccccc2)C2C(C)(C(=O)O)CCCC2(C)C1CC/C(C)=C\CO (stereo not drawn) | 11.5 | inactive | inactive |  |
| COc1ccc(OC2OC(CO[C@@H]3O[C@@H](C)[C@H](O)[C@@H](O)[C@H]3O)C(O)C(O)C2O)cc1OC (stereo partly drawn) | 8.4 | inactive | inactive |  |
| COc1c(C)c(OCC(O)C(C)(C)O)cc2c1CNC2=O (stereo not drawn) | -1.79 | inactive | inactive |  |
| CC(C)c1noc(C2CCN(c3ncnc(Nc4ccc(S(C)(=O)=O)cc4F)c3[N+](=O)[O-])CC2)n1 | 21 | inactive | inactive |  |
| N#C[C@@H]1C[C@H](F)CN1C(=O)CNC1[C@H]2CN(C(=O)c3ccc(F)cc3)C[C@@H]12 (stereo partly drawn) | -1 | inactive | inactive |  |
| Cc1cc(CO)c(O)c(C(=O)CC2CC(=O)NC(=O)C2)c1 | -5.34 | inactive | inactive |  |
| COC(=O)C1C(c2ccc(O)cc2)C(C(=O)OC)C1c1ccc(O)cc1 (stereo not drawn) | -16.1 | inactive | inactive |  |
| CC(C)=CC/C=C(\C)[C@H]1CC[C@]2(C)[C@@H]1[C@H](O)C[C@@H]1[C@@]3(C)CC[C@H](O)C(C)(C)[C@@H]3[C@@H](O[C@@H]3O[C@H](CO)[C@@H](O)[C@H](O)[C@H]3O)C[C@]12C | 1.67 | inactive | inactive |  |
| CCOc1cccc(NC(=O)c2ccc(N3CCCC3)c(C(F)(F)F)c2)c1 | 5.67 | inactive | inactive |  |
| O=C(OCC1=CC(Cl)C(O)C(OC(=O)c2ccccc2)C1O)c1ccccc1 (stereo not drawn) | -22.9 | inactive | inactive |  |
| CC(=O)OCC1=C[C@H](O)[C@@H]2C(C(=O)O)=CO[C@@H](O[C@@H]3O[C@H](CO)[C@@H](O)[C@H](O)[C@H]3O)[C@H]12 | 0.763 | inactive | inactive |  |
| CC1(C)CCC2(C(=O)O)CCC3(C)C(=CCC4C5(C)CCC(O)C(C)(CO)C5C(O)CC43C)C2C1 (stereo not drawn) | -18.8 | inactive | inactive |  |
| COc1cccc(-c2cn(-c3ccc(CCN4CCC(O)CC4)cc3)c3ncnc(N)c23)c1 |  | inactive | inactive | 6.01 µM (active) |
| C=C1C(OC(C)=O)C(=O)C2C(C)(C)C(O)CCC2(C)C1CC(OC(C)=O)/C(C)=C/COC(C)=O (stereo not drawn) | -14.5 | inactive | inactive |  |
| CCCC1=CC2=C(CO1)C(=O)C(C)(O)C(OC(=O)c1c(C)cc(OC)cc1O)C2 (stereo not drawn) | -1.53 | inactive | inactive |  |
| Cc1cc(C)c(NC(=O)N(Cc2ccc3c(c2)Cc2ccccc2-3)C2CCCCCC2)c(C)c1 | 15.3 | inactive | inactive |  |
| CC1(C)SC2C(NC(=O)[C@H](NC(=O)N3CCNC3=O)c3ccccc3)C(=O)N2C1C(=O)O (stereo partly drawn) | 17 | inactive | inactive |  |
| CC(=O)OC1C=C(C(=O)O)C2(CO)CCC(C)C(C)(CCc3ccoc3)C2C1 (stereo not drawn) | -25.2 | inactive | inactive |  |
| C=C(C)[C@@]1(O)C[C@@]2(C)C(=CC1=O)CC[C@@H](O)[C@@H]2C | -3.82 | inactive | inactive |  |
| C=CC1(C)CC(O)C2(CCC3C(C)(C(=O)O)CCCC3(C)C2=O)C1 (stereo not drawn) | -2.29 | inactive | inactive |  |
| CCC[C@@H]1C[C@@H](C(=O)N[C@@H]([C@H]2O[C@H](SC)[C@H](OP(=O)(O)O)[C@@H](O)[C@H]2O)[C@H](C)Cl)N(C)C1 | 13.4 | inactive | inactive |  |
| OC[C@H]1O[C@@H](O[C@H]2[C@H](OCc3ccccc3)O[C@H](CO[C@@H]3OC[C@@H](O)[C@H](O)[C@H]3O)[C@@H](O)[C@@H]2O)[C@H](O)[C@@H](O)[C@@H]1O | -15.2 | inactive | inactive |  |
| CCOc1nc(NC(=O)Cc2cc(OC)ccc2OC)cc(N)c1C#N | 15 | inactive | inactive |  |
| C/C=C/C=C/C(=O)OC1CC/C=C/C(O)C(O)C(CCC)OC1=O (stereo not drawn) | -12.2 | inactive | inactive |  |
